About 2,000 (36%) of roughly 5,500 compounds were called active. Not shown: some 18% with an inconclusive outcome. No stated cut-off is given here; in the data, active means normalized growth mostly below about 0.91 (no sharp cut-off); inconclusive means no clear call, values can overlap the other calls; inactive means mostly above about 0.92. The list shows a part of the results.
Assay: chemical genetic growth profiling, strain panel (AID 1159580);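 further: tested at 20 µM; growth read once vehicle control cultures reached saturation at 30 °C; 1 = growth at the plate median or of vehicle wells; lower values mean less growth of the strain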
Conditions: S. cerevisiae deletion strains, growth OD

Measured: normalized growth

O=[N+]([O-])O[C@@H]1CO[C@H]2[C@@H]1OC[C@@H]2O
inactive: locus YHR030C, strain SLT2, active compounds read low 0.983 | locus YHR079C, strain IRE1, active compounds read low 0.991 | locus YJL095W, strain BCK1, active compounds read low 1 | locus YJR066W, strain TOR1, active compounds read low 0.955 | locus YLR113W, strain HOG1, active compounds read low 0.999 | locus YNL183C, strain NPR1, active compounds read low 0.932 | locus YOR231W, strain MKK1, active compounds read low 0.981 | locus YPL256C, strain CLN2, active compounds read low 0.966

Source: PubChem BioAssay AID1159580 (chemical genetic matrix, 2015)
